From PubChem BioAssay (NCATS) come the findings set out here.

The nature of assay [1]: qHTS for Inhibitors of the Functional Ribonucleoprotein Complex (vRNP) of Lassa (LASV) Arenavirus: LASV Primary Screen - GLuc reporter signal (AID 1347082; calls by dose curve; tested in HEK293 reporter line; also: nearly all actives have a fitted effect of over 60% in size). (In qHTS, concentration-response curves come from the screen itself.)
Assay [2] can be described thus: qHTS for Inhibitors of the Functional Ribonucleoprotein Complex (vRNP) of Lassa (LASV) Arenavirus: Viability assay - alamar blue signal for LASV Primary Screen (AID 1347083; calls by dose curve; tested in HEK293 reporter line; also: nearly all actives have a fitted effect of over 80% in size).
Assay [3] in a line: qHTS for Inhibitors of the Functional Ribonucleoprotein Complex (vRNP) of Lymphocytic Choriomeningitis Arenaviruses (LCMV): Viability assay - alamar blue signal for LCMV Primary Screen (AID 1347085; calls by dose curve; tested in HEK293 reporter line; also: nearly all actives have a fitted effect of over 80% in size).
The target of assay [4] is Nucleoprotein (Lymphocytic choriomeningitis virus (strain Armstrong)) (UniProt P09992). In words: qHTS for Inhibitors of the Functional Ribonucleoprotein Complex (vRNP) of Lymphocytic Choriomeningitis Arenaviruses (LCMV): LCMV Primary Screen - GLuc reporter signal (AID 1347086). Also: nearly all actives have a fitted effect of over 70% in size.
Nucleoprotein (Lymphocytic choriomeningitis virus (strain Armstrong)), sequence (P09992 whole entry, looked up): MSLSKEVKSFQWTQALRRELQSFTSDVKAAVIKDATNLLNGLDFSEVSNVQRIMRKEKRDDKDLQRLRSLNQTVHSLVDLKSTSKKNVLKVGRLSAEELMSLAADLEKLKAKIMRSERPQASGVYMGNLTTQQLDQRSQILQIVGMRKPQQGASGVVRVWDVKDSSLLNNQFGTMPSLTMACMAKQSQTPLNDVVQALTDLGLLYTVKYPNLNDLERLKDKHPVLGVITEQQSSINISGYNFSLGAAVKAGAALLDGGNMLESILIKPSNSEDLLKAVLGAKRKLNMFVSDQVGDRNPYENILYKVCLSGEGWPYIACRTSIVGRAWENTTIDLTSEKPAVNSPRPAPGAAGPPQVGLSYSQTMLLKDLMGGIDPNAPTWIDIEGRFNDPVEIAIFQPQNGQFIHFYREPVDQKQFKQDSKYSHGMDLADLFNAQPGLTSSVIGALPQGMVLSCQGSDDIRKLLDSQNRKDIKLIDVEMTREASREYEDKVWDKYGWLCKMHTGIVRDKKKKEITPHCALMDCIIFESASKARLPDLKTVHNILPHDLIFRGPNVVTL

Molecules are shown by their SMILES. Inconclusive results are not listed. Unmarked numbers belong to inactive results. Active and inactive are the calls of the source. Unless noted, calls follow the shape of the full dose curve.
Potency is read from the fitted curve at half-maximal effect.

`COc1ccc(CCC(N)=O)cc1OC`: the Potency result in assay [1], in assay [2], in assay [3] and in assay [4] was “inactive” in each case.

Regarding `COc1cc(-c2cc(=O)c3c(O)cc(O)cc3o2)ccc1O`, the Potency entry in assay [1], in assay [2], in assay [3] and in assay [4] was “inactive” each time.

With `CC(=O)OCC1=C(C(=O)O)N2C(=O)[C@@H](NC(=O)Cc3ccccc3)[C@H]2SC1`, the Potency entry in assay [1], in assay [2], in assay [3] and in assay [4] was “inactive” in each case.

As to `O=c1cc(-c2ccccc2)oc2cc(O)ccc12`, the Potency entry in assay [1], in assay [2], in assay [3] and in assay [4] was “inactive” each time.

For `CCc1nccc2c1[nH]c1ccccc12`, the Potency result in assay [1], in assay [2], in assay [3] and in assay [4] was “inactive” throughout.

For `CC12CCC(C1)C(C)(C)C2=O` (stereo not given), the Potency entry in assay [1], in assay [2], in assay [3] and in assay [4] was “inactive” throughout.

In the case of `Cn1c2ccccc2c(=O)c2c(O)cccc21`, the Potency result in assay [1], in assay [2], in assay [3] and in assay [4] was “inactive” in each case.

Take `CCCCCC(C)O` (stereo not given): the Potency result in assay [1], in assay [2], in assay [3] and in assay [4] was “inactive” in each case.

With `COc1cc2c3c(c1OC)-c1cc(O)ccc1CC3NCC2` (stereo not given), the Potency result in assay [1], in assay [2], in assay [3] and in assay [4] was “inactive” each time.

On to `COC(=O)c1ccccc1-n1c(C)nc2ccccc2c1=O`, for which the Potency result in assay [1], in assay [2], in assay [3] and in assay [4] was “inactive” each time.

As to `COc1ccc(C[C@H]2c3cc(O)c(OC)cc3CC[N+]2(C)[O-])cc1O` (stereo not given in full), the Potency entry in assay [1], in assay [2], in assay [3] and in assay [4] was “inactive” in each case.

As for `COc1cc2c3c(c1OC)C1(C=CC(=O)C=C1)CC3N(C(C)=O)CC2` (stereo not given), the Potency result in assay [1], in assay [2], in assay [3] and in assay [4] was “inactive” each time.

Consider `CC/C=C\CC/C=C/CO`, for which the Potency entry in assay [1], in assay [2], in assay [3] and in assay [4] was “inactive” throughout.

In the case of `O=c1oc(-c2ccc(O)c(O)c2)cc2cc(O)cc(O)c12`, the Potency result in assay [1], in assay [2], in assay [3] and in assay [4] was “inactive” in each case.

For `COC(=O)C1=COC(O[C@H]2OC(CO)[C@H](O)C(O)C2O)[C@H]2C1C(=O)C[C@@H]2C` (stereo not given in full), the Potency result in assay [1], in assay [2], in assay [3] and in assay [4] was “inactive” each time.

Take `COc1cc(C(=O)O[C@@H]2CC3CC[C@]2(C)C3(C)C)ccc1O`: the Potency entry in assay [1], in assay [2], in assay [3] and in assay [4] was “inactive” throughout.

On to `Cc1cc(=O)c2c(O)c(O)ccc2o1`, for which the Potency result in assay [1], in assay [2], in assay [3] and in assay [4] was “inactive” each time.

In the case of `COc1cc2oc(=O)c3c4c(cc5ccc(c1CCN(C)C)c2c53)OCO4`, the Potency result in assay [1], in assay [2], in assay [3] and in assay [4] was “inactive” each time.

Take `O=C(O)Cn1ccnc1`: the Potency entry in assay [1], in assay [2], in assay [3] and in assay [4] was “inactive” throughout.

In the case of `CC(C)=CCC/C(C)=C/Cc1c(O)ccc(C(=O)/C=C/c2ccc(O)cc2)c1O`, the Potency result in assay [1], in assay [2], in assay [3] and in assay [4] was “inactive” in each case.

On to `CC1=CC2OC3CC4OC(=O)C=CC=CC(C(C)O)OCC(O)C(C)CC(=O)OCC2(CC1O)C4(C)C31CO1` (stereo not given), for which the Potency entry in assay [1], in assay [2], in assay [3] and in assay [4] was “inactive” each time.

Regarding `COc1cc(CCc2ccccc2)c(C(=O)O)c(O)c1CC=C(C)C`, the Potency result in assay [1], in assay [2], in assay [3] and in assay [4] was “inactive” in each case.

For the compound `COc1cc(C(=O)O[C@H]2C/C(C)=C/CC/C(C)=C/[C@@H](O)C2C(C)C)ccc1O` (stereo not given in full), the Potency result in assay [1], in assay [2], in assay [3] and in assay [4] was “inactive” throughout.

As for `C[C@@H](C[C@@H](O)[C@H](O)C(C)(C)O)[C@@H]1CC[C@]2(C)C3=CC[C@H]4C(C)(C)C(=O)CC[C@]4(C)[C@H]3CC[C@@]12C`, the Potency result in assay [1], in assay [2], in assay [3] and in assay [4] was “inactive” each time.

As for `CCCCCCCCCCCCCC[C@@H](O)[C@@H](O)[C@@H](N)CO`, the Potency result in assay [1], in assay [2], in assay [3] and in assay [4] was “inactive” in each case.

Take `CC(C)c1noc(N2CCC(COc3ccc(-c4ccc(S(C)(=O)=O)cc4)nc3)CC2)n1`: the Potency entry in assay [1], in assay [2], in assay [3] and in assay [4] was “inactive” throughout.

As for `Cc1cc(OCCCc2c(C(=O)O)n(Cc3cccnc3)c3c(-c4c(COc5ccc(N6CCN([S+](C)(=O)[O-])CC6)cc5)nn(C)c4C)cccc23)cc(C)c1Cl`, the Potency entry in assay [1], in assay [2], in assay [3] and in assay [4] was “inactive” each time.

For `COc1ccc([C@@H](OC)[C@@]2(Cc3ccc(O)cc3)N=C(N)N(C)C2=O)cc1`, the Potency result in assay [1], in assay [2], in assay [3] and in assay [4] was “inactive” throughout.

Regarding `FC(F)c1nc2ccccc2n1-c1nc(N2CCOCC2)nc(N2CCOCC2)n1`, the Potency in assay [1] was 8.63 µM (active); in assay [2] it was 3.06 µM (active); in assay [3] it was 13.7 µM (active); in assay [4] it was 19.3 µM (active).

`COc1c2ccc(OCC/C(C)=C/C(=O)C=C(C)C)cc2nc2occc12`: the Potency result in assay [1], in assay [2], in assay [3] and in assay [4] was “inactive” each time.
